# This is a sample that favours compounds with a hit; in the whole collection about 3.5% have one here.
# GPR151 ag = activators of human GPR151, primary screen, cell-based, PathHunter beta-arrestin, luminescence | G-protein coupled receptor 151 (Homo sapiens), Q8TDV0 | 1% of 650,000 active | activation, % at 11.2 µM | AID 1508602, 2020 | PathHunter beta-arrestin GPR151 cells; in the data active = activation above about 4.9%
# FBW7 activator = FBW7 E3 ligase activators, primary screen, biochemical, AlphaScreen, human; F-box/WD repeat-containing protein 7 (Homo sapiens), Q969H0; AID 1259310, 2017; 0.13% of 650,000 active; normalized activity (activation), % at 26.1 µM; AlphaScreen FBW7–phospho-cyclin E peptide binding, activator screen; in the data active = normalized activity above about 1.9%;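 also: purified mutant Fbw7 with reduced substrate affinity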
# MITF primary = MITF inhibitors, primary screen, biochemical, AlphaScreen, human. Microphthalmia-associated transcription factor (Homo sapiens), O75030. AlphaScreen MITF homodimerization, bead proximity signal. inhibition, % at 2.6 µM. 0.91% of 650,000 active. AID 1259374, 2018; in the data active = inhibition above about 50%
# Target sequence (O75030 whole entry, looked up): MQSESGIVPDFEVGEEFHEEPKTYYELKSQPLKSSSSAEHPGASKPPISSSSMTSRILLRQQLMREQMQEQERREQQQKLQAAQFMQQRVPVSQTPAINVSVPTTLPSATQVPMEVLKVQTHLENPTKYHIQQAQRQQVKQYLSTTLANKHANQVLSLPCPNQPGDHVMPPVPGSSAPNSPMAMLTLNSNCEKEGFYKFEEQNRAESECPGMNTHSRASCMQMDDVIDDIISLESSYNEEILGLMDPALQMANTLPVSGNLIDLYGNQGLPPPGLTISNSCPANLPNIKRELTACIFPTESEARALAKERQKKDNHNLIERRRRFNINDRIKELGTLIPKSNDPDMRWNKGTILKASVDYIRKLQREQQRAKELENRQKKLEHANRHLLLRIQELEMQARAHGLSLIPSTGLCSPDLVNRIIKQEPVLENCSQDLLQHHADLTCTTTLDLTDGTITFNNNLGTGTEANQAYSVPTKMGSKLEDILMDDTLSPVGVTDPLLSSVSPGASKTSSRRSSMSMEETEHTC
# TEAD-YAP block = TEAD-YAP interaction inhibition, primary screen, TEAD-YAP interaction inhibitor project, luminescence, HEK-TIYL cells. TEAD-Gal4/YAP UAS-luciferase luminescence. 1.4% of 640,000 active. inhibition, % at 9.12 µM; in the data active = inhibition above about 32%
# MITF confirm = MITF inhibitors, retest of hits, confirmation, biochemical, AlphaScreen, triplicate. shares compounds with MITF primary. AlphaScreen MITF homodimerization, biotin/His-MITF beads. inhibition, % at 2.6 µM. 16% of 4,700 active. AID 1259372, 2018;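 active = inhibition above a cutoff derived from the DMSO control wells, cut at about 28% in these data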;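 also: inhibitors lower the bead chemiluminescence by keeping MITF from dimerizing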
# AlphaScreen DR = AlphaScreen optical interference compounds, dose response, counter-screen, biochemical, HTS; shares compounds with MITF primary; AlphaScreen optical interference counterscreen, cell-free; IC50, µM; 6% of 480 active; AID 1259373, 2018; call rule not given here
# AlphaScreen intf2 = AlphaScreen optical interference compounds, counter-screen for MITF inhibitor project, biochemical, triplicate | shares compounds with MITF primary | LysRS AlphaScreen counterscreen, signal interference | inhibition, % at 2.6 µM | 7.6% of 4,700 active | AID 1259376, 2018;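 active = inhibition above a cutoff derived from the DMSO control wells, cut at about 30% in these data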
# A number is an active result; - = inactive; . = no result shown; ! = not confirmed by another sample.
SMILES,GPR151 ag,FBW7 activator,MITF primary,TEAD-YAP block,MITF confirm,AlphaScreen intf2,others
COc1cc(C=Nc2ccc(N(C)C)cc2)cc(I)c1O,-,-,76.6,-,45.3,-,AlphaScreen DR=-
CS(=O)(=O)c1ccc2nc(NC(=O)/C=C/c3cccc([N+](=O)[O-])c3)sc2c1,-,-,80,-,-,-,
CCOc1ccc(NC(=S)N2CCn3cccc3C2c2ccc(F)cc2)cc1 (configuration not stated),-,-,-,-,.,.,
CCOC(=O)CN(C)Cc1ccc(OC)cc1OC,-,-,-,-,.,.,
Cc1c(C(=O)NC2CCCCC2)sc2ncn(CC(=O)N3CC(C)CC(C)C3)c(=O)c12 (configuration not stated),-,-,-,-,.,.,
CN(C)CC(C)(C)CNCC(=O)Nc1ccc2c(c1)OC(F)(F)O2,-,-,56,-,-,-,
CCOc1ccc(NC(=O)CSc2nnc(-c3ccccc3Cl)o2)cc1,-,-,-,-,.,.,
COc1ncc(-c2cnc3ccc(NC4CCOCC4)nn23)c(OC)n1,-,-,68,-,-,-,
Cc1cc(OCCOCCN2CCN(C)CC2)cc(C)c1Cl,-,-,62,-,-,-,
CCOC(=O)c1ccc(NC(=O)C(=O)NC2CCCCCC2)cc1,-,-,-,-,.,.,
CC1CCN(C(C)C(=O)NCc2ccco2)CC1 (configuration not stated),-,-,79.8,-,-,-,
O=[N+]([O-])c1cc(CN2CCCC2)c2cccnc2c1O,-,-,99,-,106,101,
CC(=O)OCC(=O)[C@@]1(O)CC[C@H]2[C@@H]3CCC4=CC(=O)C=CC4(C)[C@H]3[C@@H](O)CC21C (some centres not stated),-,-,-,.,.,.,
CCOC(=O)c1c(NC(=O)C(F)(F)F)sc(C(=O)Nc2ccccc2)c1C,-,-,55.0,-,-,-,
O=C(Nc1nnc(COc2ccccc2)o1)c1ccccc1,-,-,-,-,.,.,
CC(=O)c1ccc(NC(=O)CN(c2ccc(C)cc2)S(C)(=O)=O)cc1,-,-,-,-,.,.,
O=C(CN1CCCCC1)Nc1c2c(nc3ccccc13)CCCC2,-,-,65.7,-,-,-,
COc1cccc(-c2cc(C(=O)Nc3cc(C)nn3-c3ccccc3)no2)c1,-,-,-,-,.,.,
O=C(NC1CCN(S(=O)(=O)c2ccc(F)cc2)CC1)c1ccco1,-,-,-,-,.,.,
Cc1ccc([N+](=O)[O-])c(OCCN2CCN(Cc3ccccc3)CC2)c1,-,-,63,-,-,-,
O=c1[nH]c(/C=C/c2ccco2)nc(O)c1[N+](=O)[O-],-,-,83,-,67,-,AlphaScreen DR=-
O=C(c1ccc(S(=O)(=O)NC2CC2)o1)N1CCCc2ccccc21,-,-,-,-,.,.,
Nc1n[nH]c(C(=O)N/N=C/c2cccs2)n1,-,-,77,-,51,95,
Nc1ccc(C(=O)O)c(O)c1,-,-,88!,-,72,-,AlphaScreen DR=-
O=C(O)c1c(O)c2ccccc2[nH]c1=O,-,-,-,-,.,.,
SMILES,GPR151 ag,FBW7 activator,MITF primary,TEAD-YAP block,MITF confirm,AlphaScreen intf2,others
COc1cc(OC)c2c(c1)C1C=CCC1C(c1ccc(OC)c([N+](=O)[O-])c1)N2 (configuration not stated),-,-,-,-,.,.,
O=C(NCCc1ccccc1)c1cc2cc(-c3ccncc3)ccc2[nH]1,-,-,-,-,.,.,
COc1ccc(C(=O)Nc2cccc3ccccc23)cc1OC,-,-,-,-,.,.,
O=CN1CCN(C(=O)COc2ccc(Br)cc2Cl)CC1,-,-,70,-,-,-,
COC(=O)Cc1cc(=O)n(-c2nc3ccccc3[nH]2)[nH]1,-,-,94.3,-,72.2,98.6,
CC(=O)c1cccc(Nc2nc(-c3ccc(C)cc3)nc3ccccc23)c1,-,-,-,-,.,.,
Fc1cccc(CN2CCN(C3CCCCC3)CC2)c1,-,-,72.3,-,-,-,
CCOC(=O)COc1ccc(C=O)cc1OCC,-,-,76,-,-,-,
Cc1oc(-c2ccccc2Cl)nc1CS(=O)CC(=O)NCc1ccccn1 (configuration not stated),-,-,-,-,.,.,
O=C1CCCC2=C1C(c1ccc([N+](=O)[O-])o1)C1=C(CCCC1=O)O2,-,-,66.9,-,62.2,-,AlphaScreen DR=-
CC(C(=O)N1CCN(Cc2ccccc2)CC1)N(c1ccc(Cl)cc1)S(C)(=O)=O (configuration not stated),-,-,83,-,-,-,
Cc1ccc2cc3c(N)c(C(=O)Nc4nc(C)c(C)s4)sc3nc2c1,-,-,-,-,.,.,
CC(C)n1c(NCCN2CCOCC2)nc2c(Nc3ccc(N4CCOCC4)cc3)ncnc21,-,-,-,-,.,.,
O=C(CNCc1cccnc1)Nc1ccc2c(c1)OCO2,-,-,59,-,-,-,
NC(=O)COC(=O)c1oc2ccccc2c1COc1ccccc1,-,-,64,-,-,-,
CS(=O)(=O)N1CCN(Cc2ccc(F)cc2)CC1,-,-,62,-,-,-,
CC(C)C1Nc2c(C(=O)O)cccc2C2C=CCC21 (configuration not stated),-,-,-,-,.,.,
O=C(CCN1C(=O)C2C3C=CC(C3)C2C1=O)Nc1ccc(Cl)c(Cl)c1 (configuration not stated),-,-,-,-,.,.,
COc1ccc2c(c1)CC(c1nc3ccc(-c4ccnc(N)n4)cc3c(=O)[nH]1)CO2 (configuration not stated),-,-,-,-,.,.,
COc1cccc(OCC(=O)NCc2ccccn2)c1,-,-,-,-,.,.,
O=C(c1ccc([N+](=O)[O-])cc1)N1CCSC1c1ccc(Br)cc1 (configuration not stated),-,-,69.8,-,-,-,
COc1ccc(C(=O)N/C(=C\c2ccc([N+](=O)[O-])cc2)C(=O)Nc2ccc(C)c(C)c2)c(Cl)c1,-,-,61,-,-,-,
Cn1c(CCNC(=O)CCc2nnc(Cc3c[nH]c4ccccc34)o2)nc2ccccc21,-,-,-,-,.,.,
COC(=O)c1cc(S(=O)(=O)NCc2ccccc2OC)c[nH]1,-,-,75,-,-,-,
Fc1cccc(CN2CCCNCC2)c1,-,-,-,-,.,.,
c1ccc(CN2CCN(C3CCCCCC3)CC2)cc1,-,-,70,-,-,-,
Cc1nc2ccccn2c1-c1nc(-c2ccc3c(c2)OCO3)cs1,-,-,-,-,.,.,
COc1ccc(C[C@@H]2NC(=O)[C@H]3CN(C(=O)NCc4ccccc4)CCN3C2=O)cc1,-,-,79.4,-,72.0,-,AlphaScreen DR=-
CCOc1cc(/C=N/N=C2/NC(=O)CS2)ccc1OC(=O)c1ccc(OC)cc1,-,-,-,-,.,.,
COc1cc(CN2CCN(Cc3ccccc3[N+](=O)[O-])CC2)cc(OC)c1O,-,-,59.6,-,-,-,
